# IL-1B inflam inh – qHTS for Inhibitors of Inflammasome Signaling: IL-1-beta AlphaLISA Primary Screen; AID 743279, 2014; hit rate 4.7% among 360,000; activity change, % at 57.5 µM; THP-1 LPS/ATP IL-1B secretion, AlphaLISA, 16 h; stronger effect = lower value; in the data active means activity change below about -50%; inconclusive means mostly about -30% to -49%; further: on the % scale 0 is the no-effect control and ±100 the full control effect
#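 THP-1 cells pretreated 1 hr with compounds (up to 57.5 uM final), then stimulated with LPS (250 ng/mL final) plus ATP (1.25 mM final); secreted IL-1B measured by AlphaLISA after 16 hr, decreased signal indicating inhibition.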
# KB-V1 MDR tox – qHTS assay for MDR1-selective chemotherapeutics: Primary screen using the drug-selected MDR subline cells KB-V1; KB-V1 MDR cells viability, CellTiter-Glo, 72 h; Potency, µM (doses to about 46.1 µM), hits mostly cytotoxic; hit rate 3.4% among 400,000; AID 1347076, 2019; further: potency means the concentration at half of the fitted maximal effect; on the % scale 0 is the no-effect control and ±100 the full control effect; nearly all actives have a fitted effect of over 60% in size
#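 Readout: CellTiter-Glo luminescence, 10 min after addition. Cells: KB-V1 MDR subline, 72 h at 37 degrees C with compound. Analysis: corrected, normalized data fitted to concentration-effect curves.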
# SW480 rerep – A quantitative high throughput screen for small molecules that induce DNA re-replication in SW480 colon adenocarcinoma cells; SW480 DNA re-replication, Hoechst DNA content imaging, 48 h; Potency, µM (doses to about 46.1 µM), for the others: at the highest dose re-replication activation, usual class: activators; hit rate 1.8% among 340,000; further: potency means the concentration at half of the fitted maximal effect; % of control where 0% means no effect; nearly all actives have a fitted effect of over 55% in size
#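 Image-based read-out: total Hoechst fluorescence of nuclei (405 nm excitation, 500-530 nm emission), with hits raising the fraction of high-intensity nuclei. SW480 colon cells incubated 48 hr with compounds at 37 C.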
# KB-3-1 cytotox – qHTS assay for MDR1-selective chemotherapeutics: Primary screen using the parental adenocarcinoma cell KB-3-1; KB-3-1 viability, CellTiter-Glo ATP luminescence, 72 h; AID 1347075, 2019; Potency, µM (top dose mostly 46.1 µM), usual class: cytotoxic; hit rate 1.4% among 400,000; further: potency means the concentration at half of the fitted maximal effect; on the % scale 0 is the no-effect control and ±100 the full control effect; nearly all actives have a fitted effect of over 60% in size
#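 Cells are dispensed, compounds pinned in, plates held at 37 °C for 72 h, then CellTiter-Glo is added and luminescence read after 10 minutes. Cell line: parental KB-3-1 in phenol-red-free DMEM, 10% FBS.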
# MCF10A rereplic – A quantitative high throughput screen for small molecules that induce DNA re-replication in MCF 10a normal breast cells. hit rate 2.9% among 350,000. AID 624296, 2012. Potency, µM (series often up to 46.1 µM), for inactives: top-dose activity, positive = re-replication, usual class: activators. MCF 10A DNA re-replication, Hoechst nuclear intensity, 48 h; further: potency means the concentration at half of the fitted maximal effect; % of control where 0% means no effect; nearly all actives have a fitted effect of over 50% in size
# * marks the source's active call; other numbers are inactive results; i = inactive; ? = inconclusive; · = no result shown; [ ] = dose if it differs, or a comment. Hits are enriched below; roughly 9.9% of the tested compounds scored in any of these assays. Unless noted, the call rests on the fitted dose curve; in most records, active means well fitted curve in the direction sought with a large enough effect; inconclusive means small, poorly fitted or top-dose-only effect, or another doubt; inactive means no such curve, though single readings can be large; an effect the other way counts as inactive or inconclusive.
SMILES,IL-1B inflam inh,KB-V1 MDR tox,SW480 rerep,KB-3-1 cytotox,MCF10A rereplic
COc1ccc(S(=O)(=O)N2CCOCC2)cc1C(=O)NCc1c(C)nn(Cc2ccccc2)c1C,-6,?,-1%,i,-4%
NC(=O)C1(N2CCCCC2)CCN(Cc2ccccc2Cl)CC1,-9,?,12µM*,i,16µM*
CCS(=O)(=O)c1ncc(CO)n1CCc1ccccc1,10,i,1%,i,-2%
Cc1ccc(C(NC(=O)CN2C(=O)NC3(CCCC3)C2=O)c2ccccc2)cc1 (stereo not drawn),-11,i,-10%,i,-2%
c1ccc(-c2ccccc2OCCCCn2ccnc2)cc1,-58*,i,-3%[9.22 µM],i,1%
c1ccc(-c2nc(-c3ccco3)n3ccccc23)cc1,-92*,i,?,i,21µM*
CC(=O)c1sc(Nc2ccccn2)nc1C,10,?,-1%,15µM*,17%
Cc1noc(C)c1COc1cccc(C(=O)OC(C)C(=O)Nc2ccc3c(c2)OCO3)c1 (stereo not drawn),0,?,?,i,15µM*
C=CCN(CC=C)CCOc1cccc2ccccc12,-57*,i,19%,i,25%
Cc1ccccc1-c1cccc([C@@H]2C[C@H]3[C@H](CON3C)CN2Cc2ccccc2)c1,0,i,10%[9.22 µM],i,18µM*
Cc1ccc(C2C(=O)N(C3CCCC3)CC(=O)N2C2CCCCC2)cc1 (stereo not drawn),-12,2.9µM*,3%,i,7%
CC1(C)CC(=O)C(C(c2cc([N+](=O)[O-])ccc2Cl)C2C(=O)CC(C)(C)CC2=O)C(=O)C1,41,i,12µM*,i,?
CC(C)On1c(SCC(=O)N(C)C)nc2ccccc2c1=O,0,i,-11%,i,2%
O=C(c1cccc(S(=O)(=O)N2CCOCC2)c1)N(Cc1ccc(F)cc1)Cc1ccco1,14,i,-9%,i,2.1µM*
CN(C)CCCN(C(=O)c1ccc(S(=O)(=O)N2CCc3ccccc32)cc1)c1nc2ccc(Cl)cc2s1,0,i,?,?,3%
COc1ccc([N+](=O)[O-])cc1C(=O)Nc1ccc(Cc2ccncc2)cc1,2,i,-17%,i,9%
Cc1csc2nc(O)c(C(=O)NCCC3=CCCCC3)c(=O)n12,0,9.2µM*,0%,i,?
Cc1ccc(SCC(=O)NC(=O)Nc2ccc3c(c2)OCCO3)cc1C,10,i,-10%,i,3%
Cc1ccc(NS(=O)(=O)c2ccc(C(=O)N3CCCCCCC3)cc2)cc1,-3,i,1%,i,9%
CC(C)(C)c1cnnn1-c1ccc(/C=N/Nc2ccc([N+](=O)[O-])cc2)cc1,-14,i,18µM*,?,?
COc1ccccc1-n1c(C)cc(/C=C2/C(=N)N3C(=NC2=O)SN=C3S(C)(=O)=O)c1C,4,i,1%,i,?
Cc1nn(-c2ccccc2)c(Cl)c1/C=C1\SC(=S)N(CCCCCC(=O)O)C1=O,11,i,-2%,i,12µM*
CCOC(=O)Nc1ccc2c(c1)ncn2C1CCCCC1,?,18µM*,12%,i,-9%
O=C(NC(=S)Nc1ccc(S(=O)(=O)NC2CCCCC2)cc1)c1cccs1,-65*,i,-1%,?,17%
Oc1c(Cl)cc(Cl)cc1/C=C/c1ccc2cccc(O)c2n1,11,?,12µM*,?,6.5µM*
SMILES,IL-1B inflam inh,KB-V1 MDR tox,SW480 rerep,KB-3-1 cytotox,MCF10A rereplic
CC(C)(C)c1ccc(/C=C/C(=O)Nc2cccnc2)cc1,-52*,i,-1%,i,?
CCn1cc(C(=O)N[C@H](C(=O)NCCCO)C(C)C)c(=O)c2cc3c(cc21)OCO3,0,i,-20%,i,1%
COc1cc2ncnc(N(C)Cc3cccs3)c2cc1-c1ccc2c(c1)OCO2,·,i,·,i,·
CCOC(=O)Cn1nc(NC(=O)c2ccc(C(=O)OC)cc2)cc1C,-96*,i,-10%,i,?
O=C(N/N=C/c1ccc([N+](=O)[O-])cc1)c1ccc(NS(=O)(=O)c2cccs2)cc1,-14,i,-9%,i,-2%
Cc1cc(-c2ccccc2)nc(N/N=C/c2ccccc2)n1,-7,i,12%,i,21%
O=C(c1csc2c1CCCC2)N1CCN(c2ccc(F)cc2)CC1,14,i,11%,i,?
COc1cccc(S(=O)(=O)NCc2ccc(C(=O)Nc3ccc(Cl)c(Cl)c3)cc2)c1,-19,i,0%,?,?
S=C(NCCSCc1ccc(Cl)cc1Cl)Nc1ccccc1,-15,?,8%,?,?
Cc1nc2ccccc2c2ncccc12,-2,i,-7%,i,-9%
CCCCCCCC(=O)OCC(=O)[C@@]1(O)CC[C@H]2[C@@H]3CCC4=CC(=O)CC[C@]4(C)[C@H]3[C@@H](O)C[C@@]21C,-53*,i,-13%,i,3%
O=C(Cn1sc2ccccc2c1=O)Nc1ccccc1,-104*,i,·,?,·
Cc1cccc2sc(N(CCCN(C)C)C(=O)c3ccc(S(=O)(=O)N4CCc5ccccc5C4)cc3)nc12,?,i,?,?,?
O=C(COC(=O)c1ccccc1O)NNC(=O)c1ccc(Br)cc1,-12,i,-1%,i,0%
CCCN(CC(=O)Nc1cc(C)on1)CC(=O)Nc1ccc(F)c(F)c1F,19,4.6µM*,0%,i,4%
COc1ccc(N2CCN(C(=O)c3cc4c(s3)-c3ccccc3S(=O)(=O)C4)CC2)cc1,-9,i,-2%,i,?
COc1ccccc1CN1C(=O)CN(C2CCCC2)C(=O)C1c1ccc(F)cc1 (stereo not drawn),-14,3.7µM*,18%,i,-7%
Cn1c(CCNC(=O)c2ccccc2)nc2cc(NC(=O)c3ccco3)ccc21,22,16µM*,-1%,?,10%
CC1CCCCN1C(=O)CSc1nnc(-c2cccnc2)n1C1CCCCC1 (stereo not drawn),-14,15µM*,-1%,i,0%
O=C(c1cc([N+](=O)[O-])ccc1N1CCOCC1)N1CCOCC1,-7,i,-10%,i,-1%
